Consider 32 compounds from ChEMBL document CHEMBL2218924, “A broad activity screen in support of a chemogenomic map for kinase signalling research and drug discovery” (Biochem J, 2013).

The structures appear in SMILES notation.

The target in one assay is Ribosomal protein S6 kinase beta-1 (Homo sapiens) (UniProt P23443). Conditions: at 1 µM.
Sequence of Ribosomal protein S6 kinase beta-1 (Homo sapiens) (P23443 whole entry, looked up): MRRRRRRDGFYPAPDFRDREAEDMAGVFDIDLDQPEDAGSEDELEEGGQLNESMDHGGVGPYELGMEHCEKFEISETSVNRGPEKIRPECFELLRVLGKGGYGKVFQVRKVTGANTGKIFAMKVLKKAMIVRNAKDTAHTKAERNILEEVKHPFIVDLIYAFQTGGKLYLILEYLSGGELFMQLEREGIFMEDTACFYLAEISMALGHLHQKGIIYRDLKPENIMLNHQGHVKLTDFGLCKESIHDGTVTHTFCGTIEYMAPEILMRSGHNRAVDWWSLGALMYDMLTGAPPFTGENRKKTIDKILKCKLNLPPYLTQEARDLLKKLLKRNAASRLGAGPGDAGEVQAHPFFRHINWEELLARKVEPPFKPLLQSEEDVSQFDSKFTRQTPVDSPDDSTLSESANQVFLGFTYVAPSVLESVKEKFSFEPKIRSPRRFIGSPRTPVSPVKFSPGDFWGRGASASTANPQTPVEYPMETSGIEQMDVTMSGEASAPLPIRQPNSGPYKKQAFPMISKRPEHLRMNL
As usually defined, the residual activity is the signal under treatment as a percentage of the control signal. As for `COc1cc2ncnc(Nc3cccc(Cl)c3)c2cc1OC`, the residual activity was 82%.
Same read-out and setting: the figure for `O=C1NC(=O)C(c2cn(CCCO)c3ncccc23)=C1c1cnccn1` is 91%; for `O=C(NC(NC(=S)Nc1ccc(F)c([N+](=O)[O-])c1)C(Cl)(Cl)Cl)C(c1ccccc1)c1ccccc1` (centres undefined) it is 141%; for `CC(C)(C)n1nc(Cc2cccc3ccccc23)c2c(N)ncnc21` it is 118%.
Same read-out and setting: under `Nc1ncnc2c1c(-c1ccc(Oc3ccccc3)cc1)cn2C1CCCC1` stands 67%.
The same measure, in the same setting: the figure for `O=C(c1ccccc1)c1ccc(N2CCOCC2)cc1O` is 77%.
In the case of `COc1cc2nccc(Oc3ccc(NC(=O)Nc4cc(C)on4)c(Cl)c3)c2cc1OC`, the residual activity amounted to 76%.
`O=C1Cc2c([nH]c3ccc([N+](=O)[O-])cc23)-c2ccccc2N1`: the residual activity was determined as 106%.
Still for that read-out and setting: the figure for `CC(C)c1nn(-c2c(Cl)cccc2Cl)c2nc(Cc3ccc(OCCO)cc3)[nH]c(=O)c12` is 81%.
In the case of `Cn1sc(=O)n(Cc2ccccc2)c1=O`, the residual activity was determined as 67%.
Still for that read-out and setting: the figure for `COc1ccc2c(c1)c(C1=C(c3c[nH]c4ccccc34)C(=O)NC1=O)cn2CCCN(C)C` is 22%; for `Nc1ncnc2c1cnn2-c1ccccc1` it is 84%.
With `O=C(O)/C=C/c1cc(Br)c(Br)c(Br)c1Br`, the residual activity was determined as 84%.
Still for that read-out and setting: under `O=C1NC(=O)C(c2c[nH]c3ccccc23)=C1c1c[nH]c2ccccc12` stands 48%; under `Cn1c2ccccc2c2c3c(c4c5ccccc5n(CCC#N)c4c21)CNC3=O`, 1%; under `O=C1NC(=O)c2c1c1c3ccccc3[nH]c1n1cncc21`, 68%.
For `COc1cc2c(cc1OC)-c1n[nH]c(Nc3cccc(F)c3)c1C2`, the residual activity was 63%.
For `Nc1n[nH]c2nc3ccccc3nc12`, the residual activity amounted to 78%.
Take `O=c1cc(N2CCNCC2)oc2c(-c3ccccc3)cccc12`: the residual activity came out at 69%.
With `CCCC(=O)Oc1ccc2[nH]c(C(=O)c3cc4ccccc4[nH]3)cc2c1`, the residual activity came out at 104%.
Still for that read-out and setting: the figure for `O=C1Nc2ccccc2/C1=C\c1c(Cl)[nH]c2ccccc12` is 87%; for `N#Cc1c(NC(=O)c2cccc3ccccc23)sc2c1CCCC2` it is 91%; for `O=C1Nc2ccc(Cl)cc2/C1=C/c1cc(Cl)c(O)c(Cl)c1` it is 60%.
Same read-out and setting: under `COc1cc2nccc(Oc3ccc(NC(=S)NC(=O)c4ccccc4C)cc3)c2cc1OC` stands 66%; under `Oc1cccc(-c2nc(N3CCOCC3)c3oc4ncccc4c3n2)c1`, 68%.
Same read-out and setting: under `O=C1Cc2c([nH]c3ccc(Br)cc23)-c2ccccc2N1` stands 66%; under `NC(=O)Nc1sc(-c2ccc(F)cc2)cc1C(N)=O`, 78%.
As for `N#C/C(=C1/Nc2ccccc2S1)c1ccnc(NCCc2cccnc2)n1`, the residual activity is 72%.
The same measure, in the same setting: under `COc1ccc(Cl)cc1NC(=O)Nc1cc(C)nc2ccccc12` stands 97%.
Still for that read-out and setting: the figure for `O=c1cc(N2CCOCC2)oc2c1ccc1ccccc12` is 74%; for `Nc1ncnc2[nH]nc(Nc3ccc(F)cc3)c12` it is 91%.
On the same count and under the same terms, the figure for `O=C(c1cc2cc(O)ccc2[nH]1)c1cc2cc(O)ccc2[nH]1` is 73%.

The target is the same in another assay. The conditions noted are these: at 10 µM.
As to `COc1cc2ncnc(Nc3cccc(Cl)c3)c2cc1OC`, the residual activity came to 59%.
With `O=C1NC(=O)C(c2cn(CCCO)c3ncccc23)=C1c1cnccn1`, the residual activity stood at 76%.
Still for that read-out and setting: the figure for `O=C(NC(NC(=S)Nc1ccc(F)c([N+](=O)[O-])c1)C(Cl)(Cl)Cl)C(c1ccccc1)c1ccccc1` (centres undefined) is 99%.
In the case of `CC(C)(C)n1nc(Cc2cccc3ccccc23)c2c(N)ncnc21`, the residual activity worked out at 96%.
Still for that read-out and setting: under `Nc1ncnc2c1c(-c1ccc(Oc3ccccc3)cc1)cn2C1CCCC1` stands 45%.
Turning to `O=C(c1ccccc1)c1ccc(N2CCOCC2)cc1O`, the residual activity amounted to 53%.
In the case of `COc1cc2nccc(Oc3ccc(NC(=O)Nc4cc(C)on4)c(Cl)c3)c2cc1OC`, the residual activity stood at 53%.
Same read-out and setting: the figure for `O=C1Cc2c([nH]c3ccc([N+](=O)[O-])cc23)-c2ccccc2N1` is 103%; for `CC(C)c1nn(-c2c(Cl)cccc2Cl)c2nc(Cc3ccc(OCCO)cc3)[nH]c(=O)c12` it is 59%; for `Cn1sc(=O)n(Cc2ccccc2)c1=O` it is 57%.
For the compound `COc1ccc2c(c1)c(C1=C(c3c[nH]c4ccccc34)C(=O)NC1=O)cn2CCCN(C)C`, the residual activity is 2%.
`Nc1ncnc2c1cnn2-c1ccccc1`: the residual activity worked out at 63%.
Same read-out and setting: the figure for `O=C(O)/C=C/c1cc(Br)c(Br)c(Br)c1Br` is 70%; for `O=C1NC(=O)C(c2c[nH]c3ccccc23)=C1c1c[nH]c2ccccc12` it is 5%; for `Cn1c2ccccc2c2c3c(c4c5ccccc5n(CCC#N)c4c21)CNC3=O` it is 4%.
On to `O=C1NC(=O)c2c1c1c3ccccc3[nH]c1n1cncc21`, for which the residual activity was determined as 28%.
For `COc1cc2c(cc1OC)-c1n[nH]c(Nc3cccc(F)c3)c1C2`, the residual activity stood at 79%.
On the same count and under the same terms, the figure for `Nc1n[nH]c2nc3ccccc3nc12` is 47%; for `O=c1cc(N2CCNCC2)oc2c(-c3ccccc3)cccc12` it is 65%; for `CCCC(=O)Oc1ccc2[nH]c(C(=O)c3cc4ccccc4[nH]3)cc2c1` it is 91%.
Regarding `O=C1Nc2ccccc2/C1=C\c1c(Cl)[nH]c2ccccc12`, the residual activity turned out to be 54%.
Still for that read-out and setting: under `N#Cc1c(NC(=O)c2cccc3ccccc23)sc2c1CCCC2` stands 68%.
Same read-out and setting: the figure for `O=C1Nc2ccc(Cl)cc2/C1=C/c1cc(Cl)c(O)c(Cl)c1` is 40%; for `COc1cc2nccc(Oc3ccc(NC(=S)NC(=O)c4ccccc4C)cc3)c2cc1OC` it is 61%.
For `Oc1cccc(-c2nc(N3CCOCC3)c3oc4ncccc4c3n2)c1`, the residual activity turned out to be 84%.
Same read-out and setting: the figure for `O=C1Cc2c([nH]c3ccc(Br)cc23)-c2ccccc2N1` is 53%; for `NC(=O)Nc1sc(-c2ccc(F)cc2)cc1C(N)=O` it is 39%.
Same read-out and setting: the figure for `N#C/C(=C1/Nc2ccccc2S1)c1ccnc(NCCc2cccnc2)n1` is 39%; for `COc1ccc(Cl)cc1NC(=O)Nc1cc(C)nc2ccccc12` it is 62%.
On the same count and under the same terms, under `O=c1cc(N2CCOCC2)oc2c1ccc1ccccc12` stands 41%.
`Nc1ncnc2[nH]nc(Nc3ccc(F)cc3)c12`: the residual activity is 61%.
The same measure, in the same setting: the figure for `O=C(c1cc2cc(O)ccc2[nH]1)c1cc2cc(O)ccc2[nH]1` is 18%.
